Results taken from article PMC4336329 (PLoS ONE, 2015).
Screen size: about 310,000 compounds; about 14,000 (4.5%) showed an effect of 50% or more. Effects have a minus sign here. The sample as a whole holds a higher share of strong results than the screen did.

The compounds below were run against human ether-à-go-go-related gene (hERG) potassium channel (human, UniProt Q12809) (assay: primary screen, population patch clamp on CHO cells stably expressing hERG; higher = less effect of the substance).
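Also: peak tail current of the secondary pulse compared with the same well before compound.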

Chain of human ether-à-go-go-related gene (hERG) potassium channel (Q12809 whole entry, looked up): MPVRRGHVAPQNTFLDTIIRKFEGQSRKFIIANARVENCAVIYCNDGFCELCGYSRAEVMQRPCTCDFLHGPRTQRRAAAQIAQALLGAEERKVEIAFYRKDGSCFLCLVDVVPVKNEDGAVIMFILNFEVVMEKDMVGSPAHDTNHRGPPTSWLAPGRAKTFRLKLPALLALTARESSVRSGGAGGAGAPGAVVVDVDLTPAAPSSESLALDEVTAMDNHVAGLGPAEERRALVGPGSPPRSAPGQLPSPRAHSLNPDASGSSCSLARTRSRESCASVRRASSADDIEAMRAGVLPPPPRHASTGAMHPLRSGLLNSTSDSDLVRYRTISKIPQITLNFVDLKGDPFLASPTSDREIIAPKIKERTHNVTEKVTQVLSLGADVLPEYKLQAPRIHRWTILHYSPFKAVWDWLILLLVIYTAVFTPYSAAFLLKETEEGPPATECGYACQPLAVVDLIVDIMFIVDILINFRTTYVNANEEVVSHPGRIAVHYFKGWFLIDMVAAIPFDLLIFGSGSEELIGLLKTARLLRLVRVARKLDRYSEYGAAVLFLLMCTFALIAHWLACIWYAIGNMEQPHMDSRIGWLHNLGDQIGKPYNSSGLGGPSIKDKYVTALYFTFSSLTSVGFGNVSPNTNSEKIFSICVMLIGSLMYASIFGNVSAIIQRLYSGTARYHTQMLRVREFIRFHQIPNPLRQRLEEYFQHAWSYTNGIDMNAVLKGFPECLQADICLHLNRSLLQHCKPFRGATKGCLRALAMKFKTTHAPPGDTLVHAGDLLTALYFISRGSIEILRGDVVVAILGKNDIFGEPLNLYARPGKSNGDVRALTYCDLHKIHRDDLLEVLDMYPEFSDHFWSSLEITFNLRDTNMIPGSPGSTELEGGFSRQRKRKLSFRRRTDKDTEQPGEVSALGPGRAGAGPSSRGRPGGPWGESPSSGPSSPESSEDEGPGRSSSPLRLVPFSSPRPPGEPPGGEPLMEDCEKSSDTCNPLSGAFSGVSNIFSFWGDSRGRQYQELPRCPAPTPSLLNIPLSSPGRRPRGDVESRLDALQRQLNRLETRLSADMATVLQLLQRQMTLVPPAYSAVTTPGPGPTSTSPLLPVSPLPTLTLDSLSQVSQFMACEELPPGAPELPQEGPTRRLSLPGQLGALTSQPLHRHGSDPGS

SMILES	hERG current change (%, negative = inhibition) at 10uM
CCOC(=O)C1CCCN(C(=O)c2cc(S(=O)(=O)N3CCCCC3)c[nH]2)C1 (centres unmarked)	14.5%
Br.CCCn1c(=N)n(CC(=O)c2ccc(Cl)c(Cl)c2)c2ccccc21	-51.5%
O=C(/C=C/c1ccc(F)cc1)N1CCN(c2ncccn2)CC1	12.1%
CCCCOC(=O)n1c(SCC(=O)N(CC)CC)nc2ccccc21	-34.7%
O=C(NCCc1ccccn1)c1ccc(OC(F)F)cc1	-24.7%
O=C(COC(=O)CCS(=O)(=O)c1ccccc1)Nc1cc(S(=O)(=O)N2CCCCC2)ccc1Cl	-4.61%
O=C(Cc1ccc(Cl)cc1Cl)OCC(=O)N1CCN(C(=O)c2ccco2)CC1	-57.6%
COc1ccc(/C=C2/CCc3ccccc3C2=O)cc1OC	-19.8%
O=C(O)COc1cccc(/C=C2/SC(=S)N(Cc3ccccc3)C2=O)c1	0.27%
COCCNC(=O)Nc1ccc2nc(-c3ccco3)c(-c3ccco3)nc2c1	4.08%
CCn1c(SCC(=O)N2CCN(c3ccccc3)CC2)nc2c(c1=O)SC(C)C2 (centres unmarked)	-48.2%
CC1(C)Cc2cccc(OCC(=O)NCc3cccs3)c2O1	-0.101%
O=C(c1ccco1)N1N=C(c2ccc3nccnc3c2)CC1c1ccccc1 (centres unmarked)	-22.3%
CCN1CCN(S(=O)(=O)c2ccc(F)c(C(=O)Nc3c(F)cc(F)cc3Br)c2)CC1	-17.1%
O=C(Cn1ncc2c3ccccc3n(Cc3ccccc3)c2c1=O)NCCCN1CCCC1=O	-29.8%
CCN(C(=O)c1ccnn1C)c1ccccc1	4.75%
Cc1cc(S(=O)(=O)N2CCC(N3CCCCC3)CC2)ccc1-n1cnnn1	-1.17%
CC(=O)NC(CC(=O)Nc1nc(C)cs1)c1ccccc1 (centres unmarked)	14.1%
Cc1ccc(Cn2c(CN(C)Cc3ccccc3)nc3c2c(=O)n(C)c(=O)n3C)cc1	-21.5%
COc1ccccc1NC(=O)C1CCCN(c2ncnc3c2nc2n3CCCCC2)C1 (centres unmarked)	-45.5%
CC(C)N(C1=CC(=O)OC12CCCCC2)C(C)C	-0.582%
CC1CCN(CC(=O)Nc2ccccc2C(=O)NC2CC2)CC1	-17.4%
CC(NCCc1ccc(O)cc1)C(O)c1ccc(O)cc1.Cl (centres unmarked)	5.08%
O=C(Nc1c2c(nn1-c1cccc(Cl)c1)CS(=O)(=O)C2)C1CC1	-66.9%

SMILES	hERG current change (%, negative = inhibition) at 10uM
Clc1nccnc1N/N=C/c1ccc(Br)cc1	-50.3%
N=c1c(C(=O)NCC2CCCO2)cc2c(=O)n3ccccc3nc2n1Cc1ccc(F)cc1 (centres unmarked)	-80%
CS(=O)(=O)N(CC(=O)N1CCN(Cc2ccccc2)CC1)c1ccc(F)cc1	-3.35%
CCCn1c(=O)c2ccccc2n2c(SCc3c(C(=O)OCC)oc4ccccc34)nnc12	-43.5%
O=C(CN1CCN(S(=O)(=O)c2ccc(Br)cc2)CC1)Nc1ccc(F)cc1F	-73.5%
O=C(CSc1nccc(=O)[nH]1)N1CCOCC1	3.03%
Cc1cccc(CSc2nc3ccncc3n2CC(=O)Nc2cc(C)cc(C)c2)c1	9.09%
CC(=O)c1cccc(NC(=O)COc2cc3oc(=O)c(CC(C)O)c(C)c3cc2Cl)c1 (centres unmarked)	-57.7%
CCCCSc1nc(CCC)cc(=O)[nH]1	-7.39%
Cn1c2c(c(=O)n(C)c1=O)C(c1cc3c(cc1Br)OCO3)CC(=O)N2 (centres unmarked)	3.46%
COc1ccc(NC(=O)Nc2ccc3nccnc3c2)cc1	2.71%
O=C(NC1CCCCC1)c1ccc(S(=O)(=O)N2CCCCC2)cc1	-6.43%
CCOc1cc2c(cc1C=O)OC(C)C2 (centres unmarked)	22.1%
CNC(=S)NNC(=O)c1cccn(Cc2cccc(C(F)(F)F)c2)c1=O	22.2%
CN(C)CCCNC(=O)c1ccc(Cl)c(S(=O)(=O)N(C)c2ccccc2)c1.Cl	-35%
Cc1cc(NC(=O)c2c(-c3c(Cl)cccc3Cl)noc2C)n(C)n1	16%
O=C(NCc1ccc2c(c1)OCO2)C1CC(=O)N(CCc2ccccc2)C1 (centres unmarked)	3.54%
C=CCn1c(SCC(=O)N2CCc3ccccc3C2)nc2sc(C)cc2c1=O	-7.46%
COc1ccc(S(=O)(=O)N2CCCCCC2)cc1NC(=O)c1ccccc1	10.5%
COCCCNC(=O)CSc1nc2ccccc2c(=O)n1Cc1ccc2c(c1)OCO2	12.4%
O=C(CCNC(=O)c1ccc(Cl)cc1)NCCCN1CCOCC1	4.31%
O=C(Nc1ccccc1N1CCCCC1)c1cccc([N+](=O)[O-])c1	9.03%
O=C(COc1ccc(-c2ccccc2)cc1)N1CCCC1	-54.5%
c1csc(Cn2c(-c3cccs3)nc3ccccc32)c1	-68.6%

SMILES	hERG current change (%, negative = inhibition) at 10uM
COc1ccccc1/C=C/C=N/N1CCN(c2ccccn2)CC1	-2.4%
Cc1nn(-c2ccccc2)c(C)c1NC(=O)COC(=O)CCCOc1ccccc1	6.69%
O=C(NC(CC(=O)N1CCN(c2ccccc2)CC1)c1ccccc1)c1ccccc1Cl (centres unmarked)	-46.8%
COc1ccc(/C=N/NC(=O)CNC(=O)C2COc3ccccc3O2)cc1OC (centres unmarked)	-15.7%
OCCC1CN(Cc2ccc(C(F)(F)F)cc2)CCN1Cc1ccccc1 (centres unmarked)	-56.8%
COc1ccc(C(=O)C2CCCN(C(=O)c3cccc(Cn4cccn4)c3)C2)cc1F (centres unmarked)	-14.5%
Cc1coc2c(C)c3oc(=O)c(CCC(=O)NCCN4CCOCC4)c(C)c3cc12	-24.6%
O=C(c1ccc([N+](=O)[O-])cc1)N1CCN=C1SCc1ccccc1	-72.2%
C=CCNC(=O)NC(=S)c1ccccc1	-4.57%
O=C(CC(=O)N1CCN(c2ccccn2)CC1)Nc1ccc2nc3n(c(=O)c2c1)CCCCC3	-17.9%
C/C(=N/OC(=O)c1c(F)cccc1F)c1nccs1	3.34%
CCC1CCCCN1CCCNC(=O)c1cn(CC)c2ccc(S(=O)(=O)N(C)C3CCCCC3)cc2c1=O (centres unmarked)	-79.8%
Cc1cc(NC(=O)CN2CCCC(C)C2)no1.O=C(O)C(=O)O (centres unmarked)	10.7%
O=C(NCc1ccncc1)C1CCCN(S(=O)(=O)c2cc(Cl)ccc2Cl)C1 (centres unmarked)	-61.2%
CC(=O)N1CCN(c2ccc(NC(=O)c3ccc(F)cc3)cc2)CC1	-57.7%
CCOc1cc(CNCCc2cccc(F)c2)ccc1OC.O=C(O)C(=O)O	-43.8%
COc1ccc(OC)c(NC(=S)NCCC(c2ccccc2)c2ccccc2)c1	1.73%
O=C(NCc1ccc(Cl)cc1)N1CCN(Cc2ccccc2)CC1	-29.9%
COC(=O)C1C(=O)C2=C(CC1C)NC(=O)CC2c1ccc(F)cc1 (centres unmarked)	18.6%
Cc1ccc(CN2CCSc3ccc(C(=O)N4CCC5(CC4)OCCO5)cc32)cc1	-49.1%
Clc1ccc(CN=C2Nc3ccccc3CS2)cc1	14.9%
C#CCOCCOCCOCCNc1nc(N2CCN(C(=O)CCCCCCCCCCNC(=O)Cn3cc(C[C@@H](C)O)nn3)CC2)nc(N2CCN(C(=O)CCCCCCCCCCNC(=O)[C@H](CCCCN)n3cc(CCCC(=O)O)nn3)CC2)n1	-1.72%
CC(=O)N/C(=N/c1nc(C)cc(C)n1)Nc1ccc(NC(C)=O)cc1	9.5%
CC(=O)OC1(c2ccccc2)CCN(C)CC1(C)C.Cl (centres unmarked)	35.4%

SMILES	hERG current change (%, negative = inhibition) at 10uM
O=C(Cc1cccs1)Nc1nc(-c2ccc(F)c(F)c2)cs1	19%
O=[N+]([O-])c1ccc(-c2nc3ccc([N+](=O)[O-])cc3[nH]2)cc1	-27.9%
COc1ccc(CCNC(=O)c2cc(-c3ccco3)nc3ccccc23)cc1	2.98%
CCOc1ccccc1-n1c(SCC(=O)NC2CCCC2)nnc1-c1ccoc1C	-24%
N#C/C(=C(/O)CN1C(=O)c2ccccc2C1=O)c1nc2ccccc2[nH]1	11.6%
O=C(Nc1ccc(CN2CCCCC2)cc1)c1ccc2c(c1)OCO2	-64.3%
CCC(=O)Nc1cc2c3c(c1)CCC(=O)N3CCC2	1.44%
Cc1ccccc1Nc1nc(N)nc(CN2CCN(Cc3ccc4c(c3)OCO4)CC2)n1	-68%
CC(=O)c1ccc(N2CCN(S(=O)(=O)c3ccc4c(c3)NC(=O)CC(=O)N4)CC2)cc1	13.4%
COc1ccc(C(=O)N2CCN(c3ccc(N4CCOCC4)nn3)CC2)cc1OC	8.55%
CC(CC(=O)N1CCN(S(=O)(=O)c2ccc([N+](=O)[O-])cc2)CC1)c1ccccc1 (centres unmarked)	-67.8%
O=C(Nc1ccncc1)c1ccc2c(c1)OCCO2	11.8%
COc1ccc(CN2CCN(C(=O)c3cc(C4CC4)nn3-c3ccccc3)CC2)cc1F	-48.6%
Cc1ccc2c(CN3CCOCC3)cc(=O)oc2c1	-27.6%
Cc1ccc(NC(=O)Cn2c(=O)cnc3ccccc32)cc1S(=O)(=O)N1CCOCC1	-30.4%
O=c1cccc2n1C[C@@H]1C[C@@H]2CN(CC(O)c2ccc([N+](=O)[O-])cc2)C1 (some centres unmarked)	-49%
O=C1CC2(CCN(C(=O)c3cccc(Cl)c3)CC2)Oc2ccccc21	-78.5%
O=C(CCNC(=O)c1ccc([N+](=O)[O-])cc1)Nc1ccc(N2CCOCC2)cc1N1CCOCC1	-4.63%
COc1ccc(CNCCc2ccc(Cl)cc2Cl)cc1	-22.2%
CCn1c(/C=C2\C(=O)Nc3ccccc32)nc2ccccc2c1=O	-18.3%
CC(=O)N1CCN(S(=O)(=O)c2cccc(C(=O)N(Cc3ccccc3)c3ccc(C)cc3)c2)CC1	-61.2%
CC(C)N(C(=O)CSc1nnc(NC(=O)C2CCC2)s1)C(C)C	-11.1%
Cc1ccc2c(C(=O)N3CCN(c4ccccc4)CC3)cc(-c3cccnc3)nc2c1C	4.03%
